IL-1B inflam inh: blocks inflammasome-driven IL-1 beta release; THP-1 LPS/ATP IL-1B secretion, AlphaLISA, 16 h; hits give low values; activity change, % at 57.5 µM; hit rate 4.7% among 360,000; AID 743279; in the data active means activity change below about -50%; inconclusive means mostly about -30% to -49%
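Secreted IL-1B measured by AlphaLISA bead assay after 16 h compound exposure of THP-1 cells; compounds (final up to 57.5 uM) added 1 h before LPS (250 ng/mL) and ATP (1.25 mM) stimulation; lower signal means less secretion.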
TDP1 inh: TDP1 (human) enzyme inhibition; Q9NUW8; recombinant TDP1, AlphaScreen DNA substrate cleavage; Potency, µM (top dose mostly 130 µM), for inactives: at the top dose activity change, negative = inhibition, hits mostly inhibitors; hit rate 0.28% among 350,000; further: potency means the concentration at half of the fitted maximal effect; nearly all actives have a fitted effect of over 40% in size
Target sequence (Q9NUW8 whole entry, looked up): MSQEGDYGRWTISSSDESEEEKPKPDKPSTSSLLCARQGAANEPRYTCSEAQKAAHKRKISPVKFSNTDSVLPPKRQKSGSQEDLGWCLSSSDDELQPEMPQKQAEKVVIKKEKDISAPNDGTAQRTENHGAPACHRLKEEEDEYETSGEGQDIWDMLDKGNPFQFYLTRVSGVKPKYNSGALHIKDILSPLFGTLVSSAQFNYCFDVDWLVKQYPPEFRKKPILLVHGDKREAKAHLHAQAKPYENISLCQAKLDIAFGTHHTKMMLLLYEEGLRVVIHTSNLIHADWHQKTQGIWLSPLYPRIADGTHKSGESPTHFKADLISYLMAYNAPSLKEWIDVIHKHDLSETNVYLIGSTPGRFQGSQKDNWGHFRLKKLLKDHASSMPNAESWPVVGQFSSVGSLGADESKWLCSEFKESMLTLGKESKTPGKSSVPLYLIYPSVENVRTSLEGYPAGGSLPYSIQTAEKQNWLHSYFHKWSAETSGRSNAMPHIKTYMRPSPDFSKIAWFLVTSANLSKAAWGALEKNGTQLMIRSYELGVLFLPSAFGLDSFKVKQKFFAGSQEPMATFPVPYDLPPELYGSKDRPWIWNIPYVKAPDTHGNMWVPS
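Tdp1 1 nM final; 15 min RT w/ cpd; substrate 15 nM, 5 min; beads 10 ug/ml, 10 min; AlphaScreen read. Neg ctrl: no enzyme.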
DT40 TDP1 CPT: growth inhibition of DT40 Tdp1-/-;hTDP1 cells with camptothecin (screen for TDP1 inhibitors); AID 686979; chicken DT40 Tdp1-/-;hTDP1 cells + 20 nM CPT, ATP luminescence, 48 h; hit rate 12% among 420,000; Potency, µM (series often up to 46.2 µM), inactives show at the top dose activity change, negative = growth inhibition, actives largely listed as inhibitors; further: potency means the concentration at half of the fitted maximal effect; nearly all actives have a fitted effect of over 55% in size
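Chicken DT40 Tdp1-/- cells stably complemented with human TDP1 were seeded at 400 cells/well in medium containing 20 nM camptothecin, exposed to pin-transferred compounds, and grown at 37 °C for at least 48 hr. Viability was read as ATP luminescence.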
Six1-Eya2 blk: blocks human Six1 binding to Eya2 | Q15475+O00167 | AlphaScreen GST-Six1/His-Eya2 binding, biochemical; hits give low values | activity change, % (concentration not given with the values) | hit rate 0.56% among 360,000; in the data active means activity change below about -65%; inconclusive means mostly about -30% to -63%
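AlphaScreen with GST-Six1 and His-Eya2 (5X mix: 250 nM and 500 nM), glutathione donor and nickel acceptor beads; buffer 50 mM Tris pH 8.0, 300 mM NaCl, 1 mM TCEP; 1 h at 37 C in the dark.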
CtBP-E1A blk: CtBP/E1A binding inhibition; activity change, % (concentration not given with the values); hit rate 0.49% among 340,000; AID 651724; AlphaScreen GST-E1A/His-CtBP binding, 1536-well; hits give low values; in the data active means activity change below about -65%; inconclusive means mostly about -30% to -63%
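GST-E1A and His-tagged CtBP (125 nM each as 5X stock) were preincubated with pin-transferred compound for 2 h at 37 °C in the dark, then glutathione donor and nickel acceptor beads were added for 1 h before AlphaScreen reading.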
TDP1 cell noCPT: qHTS for Inhibitors of human tyrosyl-DNA phosphodiesterase 1 (TDP1): qHTS in cells in absence of CPT; hit rate 15% among 420,000; AID 686978, 2013; Potency, µM (titrated, usually from 46.2 µM), for the others: at the top dose activity change, negative = growth inhibition, usual class: inhibitors; DT40 Tdp1-/- hTDP1 cells, no CPT, ATP luminescence, 48 h; further: potency means the concentration at half of the fitted maximal effect; nearly all actives have a fitted effect of over 55% in size
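No-CPT arm: Tdp1-/-;hTDP1 DT40 cells (400/well) plus compounds, incubated ≥48 hr at 37 °C. Readout CellTiter-Glo luminescence.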
* hit, by the source's call; ? = inconclusive; . = no result given; [ ] = remark or other dose. The list is not random: actives were taken first. Their share in the collection is about 18%. Unless noted, the call rests on the fitted dose curve; in most records, active means well fitted curve in the direction sought with a large enough effect; inconclusive means small, poorly fitted or top-dose-only effect, or another doubt; inactive means no such curve, though single readings can be large; an effect the other way counts as inactive or inconclusive. On the % scale 0 is the no-effect control and ±100 the full control effect.

SMILES | IL-1B inflam inh | TDP1 inh | DT40 TDP1 CPT | Six1-Eya2 blk | CtBP-E1A blk | TDP1 cell noCPT
O=C(Nc1cccc(NC(=O)c2cccs2)c1)c1ccc(Br)o1 | -11 | . | -25% | -17 | -20 | 21µM*
CCN(C(=O)c1cc2cc3ccc(OC)cc3nc2o1)c1cccc(C)c1 | . | 5% | 23µM* | . | . | 16µM*
Cc1ccc(C)c(N2CCN(C(=O)CN3CCSc4ccccc43)CC2)c1 | . | 5% | . | . | . | .
Cc1ccc(S(=O)(=O)c2nc(-c3ccccc3)oc2SCC(=O)NC2CCCCC2)cc1 | . | 3% | -19% | . | . | 11%
COc1cccc(C2c3cc4c(cc3OC(C)(N3CCCC3)C2C)OCO4)c1O (configuration not stated) | -66* | . | 13µM* | -22 | 7 | 10µM*
COc1ccc(CCNc2oc(-c3ccccc3OC)nc2C#N)cc1 | ? | 5% | ? | ? | -20 | ?
COc1ccccc1CNC(=O)c1cc(-c2ccc(F)cc2OC)n[nH]1 | -51* | . | -22% | -9 | 0 | ?
Cc1cccc(N2CCN(CC(=O)N(C3CCCC3)C3CCS(=O)(=O)C3)CC2)c1C (configuration not stated) | 17 | -2%[56.1 µM] | ? | -18 | 7 | ?
Clc1cccc(N2CCN(c3ncnc4c3nc3n4CCCCC3)CC2)c1 | . | 6% | 15µM* | . | . | 10µM*
CCC(=O)N1c2ccc(S(=O)(=O)N3CCN(c4ccc([N+](=O)[O-])cc4)CC3)cc2CC1C (configuration not stated) | 5 | 4% | 9.2µM* | -6 | -7 | 7.3µM*
COc1ccccc1OCCn1c(CO)nc2ccccc21 | -10 | 3% | -27% | -1 | -1 | ?
CCC(Sc1ccccn1)C(=O)Nc1nnc(C)s1 (configuration not stated) | 12 | -2% | -17% | 4 | -4 | -2%
CCCCCCCC/C=C\CCCCCCCC(=O)N[C@@H](CO)Cc1ccc(O)cc1 | . | 11% | 12µM* | . | . | 11µM*
CCN(CC)Cc1c(O)ccc2c(=O)c(-c3ccccc3)coc12 | -12 | . | 9.2µM* | -5 | 11 | ?
Cc1cc(O)c2c(O)c3c(O)cccc3cc2c1 | . | . | -6% | . | . | -24%
COc1ccc(C(=O)N2CCN(c3cccc(Cl)c3)CC2)cc1S(=O)(=O)NC1CC1 | 22 | 0% | 15µM* | 3 | 2 | 15µM*
O=c1cnnc(N/N=C/c2ccccn2)[nH]1 | 187 | . | 4.6µM* | -92* | -97* | 3.3µM*
Cc1ccc(NC2=C(N3CCOCC3)C(=O)c3ccccc3C2=O)cc1 | -100* | 5% | 21µM* | -89* | -92* | 26µM*
COc1ccc(-c2csc(NC(=O)c3c(OC)cccc3OC)n2)cc1 | -18 | 2% | -30% | 0 | -3 | ?
CN1CCC(OC(=O)c2cc3cc(Br)ccc3oc2=O)CC1 | 35 | . | 22% | 6 | 0 | -5%
CCn1c(SCC(=O)Nc2cc(C)on2)nc2sc3c(c2c1=O)CCCC3 | 29 | . | ? | -1 | 4 | 6.5µM*
CCc1ccc(-c2cc(C)no2)cc1S(=O)(=O)N1CCN(c2ccccc2OC)CC1 | -1 | 2% | ? | ? | -79* | ?
CN1CCN(c2nc3c(c(=O)n(C)c(=O)n3C)n2Cc2ccccc2Cl)CC1 | -16 | 6% | -21% | -1 | 0 | 13%
COc1ccc2c(c1)C(=NO)c1cc(OC)ccc1-2 | ? | 5% | ? | -16 | -2 | ?
Cc1cc(NC(=O)CSc2ncc(C(=O)Nc3ccc(F)cc3)c(=O)n2C)no1 | . | -5% | -10% | . | . | -13%
SMILES | IL-1B inflam inh | TDP1 inh | DT40 TDP1 CPT | Six1-Eya2 blk | CtBP-E1A blk | TDP1 cell noCPT
CCNc1ccc(Br)cc(C(=O)/C=C/c2c(Cl)cccc2Cl)c1=O | -96* | -15% | 5.2µM* | -12 | -3 | 4.6µM*
CN1C2C=C3C(C#N)=C(N)C(C#N)(C#N)[C@H](c4c(F)cccc4F)[C@H]3C1CC2 (some centres not stated) | -93* | 6% | 7.3µM* | -22 | 8 | 10µM*
CC(C)N1CCN(Cc2ccccc2-c2ccco2)CC1CCO (configuration not stated) | -5 | 6% | ? | -8 | 0 | 10%
COc1cccc(NC(=O)Cn2c(=O)n(-c3cccc(OC)c3)c(=O)c3c4c(sc32)CCCC4)c1 | . | 4% | 13µM* | . | . | 18µM*
COc1ccc(-c2noc(=O)n2CC(=O)N2CCC(Cc3ccccc3)CC2)cc1 | -5 | 0% | ? | 0 | 3 | 23µM*
CCOC(=O)N(NC(=O)C(O)(C(C)C)C(C)C)c1ccccc1 | 5 | 0% | 0% | 1 | . | -11%
O=C(c1ccc2c(c1)OCO2)C1CCCN(C2CCN(CCc3ccccc3)CC2)C1 (configuration not stated) | -76* | 3% | 18µM* | -7 | 2 | 21µM*
CS(=O)(=O)c1ccc(C(=O)Nc2cccc(-c3nc4ccccc4[nH]3)c2)cc1 | -19 | 3% | ? | -1 | . | 26µM*
CC(C)(C)c1cn(-c2ccc(F)cc2)c(=S)[nH]1 | 0 | -2% | 6% | -6 | 0 | 1%
NS(=O)(=O)c1cnccc1Oc1cccc(Cl)c1 | -7 | . | 0% | -2 | -1 | -18%
COc1ccc(NC(=O)CSc2cc(C)nc3c(-c4ccccc4)cnn23)cc1 | 20 | 5% | 25% | -1 | 8 | ?
O=C(Nc1ccncc1)Nc1ccc(Br)cc1Cl | -94* | -1%[56.1 µM] | 21µM* | 0 | 5 | ?
Cc1ccc(CCNC(=O)c2c(C)oc3ncnc(N4CCOCC4)c23)cc1 | . | 2% | 10% | . | . | -13%
C(=C\c1ccc2ccccc2n1)/c1ccccc1 | 6 | -10% | ? | 3 | . | ?
CCOC(=O)CC(=O)CSc1nc2c(cc1C#N)CCCCC2 | 44 | 2% | 3% | -1 | -1 | -3%
c1ccc2[nH]c(CCCCCc3nc4ccccc4[nH]3)nc2c1 | -4 | . | ? | -1 | 2 | ?
CC(C)(C)C(=O)n1nc(-c2ccccc2)oc1=O | 1 | 3% | -1% | 8 | -14 | -8%
COc1ccc2[nH]c(=O)c(CN(Cc3cccs3)Cc3nnnn3C(C)(C)C)cc2c1 | -8 | 3% | ? | -8 | -7 | 23µM*
